CHX counter: counter-screen for Shiga toxin inhibitors: cycloheximide protein synthesis inhibition; cell reporter, cycloheximide protein synthesis inhibition counterscreen; actives 12% (n = 300,000); max response, %; in the data active = max response mostly above about 13%, no sharp cut-off; inactive = mostly below about 14%; also: read at 38.3 µM for the half of the compounds with a filed dose; 0% is about no effect
Pf growth 96h: P. falciparum growth inhibition at 96 hour, primary screen for plastid delayed-death inhibitors. P. falciparum luciferase reporter growth, 96 h. Potency, µM (doses to about 28.7 µM), for the others: at the top dose activity change, negative = inhibition, actives largely listed as inhibitors. actives 6.9% (n = 320,000). AID 504834; also: potency is read from the fitted curve at half-maximal effect; % is scaled to controls: 0 for no effect and ±100 for the full control effect
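96 h incubation, 37 C, 5% CO2, of luciferase-reporter P. falciparum-infected RBCs (2% hematocrit, 0.05% parasitemia final) with test compounds; endpoint luminescence.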
Pf growth 48h: inhibits P. falciparum growth in the first generation, 48 h | AID 504832 | Potency, µM (titrated, usually from 28.7 µM), for the others: top-dose activity change, negative = inhibition, usual class: inhibitors | P. falciparum luciferase growth in erythrocytes, 48 h | actives 5.9% (n = 310,000); also: potency is read from the fitted curve at half-maximal effect; % is scaled to controls: 0 for no effect and ±100 for the full control effect
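Compounds are pin-transferred into medium, infected erythrocytes (2% hematocrit, 0.1% parasitemia final) are added, and plates sit one parasite generation at 37 C in 5% CO2. Detection reagent is then added and luminescence measured.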
AMA1-RON2 inh: inhibitors of Plasmodium falciparum AMA1-RON2 interaction | AlphaScreen AMA1-biotinylated RON2 peptide binding | AID 720542 | actives 0.2% (n = 360,000) | Potency, µM (top dose mostly 58.2 µM), inactives show at the top dose activity change, negative = inhibition, usual class: inhibitors;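 also: potency is read from the fitted curve at half-maximal effect; 0% = vehicle wells and -100% = peptide control; nearly all actives have a fitted effect of over 45% in size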
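AMA1 (3D7) with his tag at 25 nM final met compounds first, then biotinylated RON2 peptide at 25 nM; detection used donor plus acceptor beads, 10 µg/mL apiece, read by AlphaScreen after 30 min at room temperature.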
Shiga inhibitor: Shiga toxin inhibition | actives 9.2% (n = 290,000) | inhibition, % at 38.7 µM | AID 2315 | Vero cells, Shiga toxin protein synthesis inhibition reporter; in the data active = inhibition mostly above about 28%, no sharp cut-off; inactive = mostly below about 43%; also: 0% is about no effect
SARS PLP yeast: inhibitors of SARS-CoV papain-like protease in yeast. S. cerevisiae expressing SARS-CoV PLpro, growth rescue. actives 0.19% (n = 330,000). AID 485353. Potency, µM (top dose mostly 32.9 µM), without a hit: top-dose activity, positive = growth rescue, actives largely listed as activators; calls by dose curve; also: potency is read from the fitted curve at half-maximal effect; 0% is about no effect; nearly all actives have a fitted effect of over 55% in size
* marks the source's active call; other numbers are inactive results; i = inactive; ? = inconclusive; / = not tested or not shown; ! = repeats disagree; [ ] = dose if it differs, or a comment. Rows were chosen to be rich in hits. Some 19% of all compounds tested hit in one or more screens of this group. Unless noted, calls follow the shape of the dose curve; as a rule, active = well fitted curve in the direction sought with a large enough effect; inconclusive = small, poorly fitted or top-dose-only effect, or another doubt; inactive = no such curve, though single readings can be large; an effect the other way counts as inactive or inconclusive.

SMILES	CHX counter	Pf growth 96h	Pf growth 48h	AMA1-RON2 inh	Shiga inhibitor	SARS PLP yeast
CCOC(=O)N1CCC(N2Cc3cccc(C(=O)Nc4ccc(N(CC)CC)cc4C)c3C2=O)CC1	-4	0.74µM*	?	-5%	-21	8%
COCCc1nc2ccc(C(=O)N(C)Cc3cccc(-n4nc(C)cc4C)c3)cc2o1	7	?	0%	5%	-7	-1%
Nc1nc(-c2cccc(F)c2)cs1	-2	-2%	19%	-10%	17	1%
COc1ccccc1OC(C)C(=O)N1CC(=O)Nc2ccccc21 (stereo not drawn)	-2	21%	22%	-4%	20	-8%
Oc1ccc(C=Nc2cccc3ccccc23)c(O)c1	14*	43%	-20%	9%	30	1%
Cc1onc(-c2ccccc2)c1C(=O)N1CCCN2C(=O)c3ccccc3C21 (stereo not drawn)	-1	10µM*	?	2%	-7	-1%
CCOc1ccc(OCCC(=O)OCC(=O)N2CCN(S(=O)(=O)c3ccc(Cl)cc3)CC2)cc1	35*	-3%	-21%	-4%	54*	-1%
Cc1cc2nc(-c3ccc(SCC(=O)N4CCc5ccccc54)nc3)[nH]c2cc1C	43*	?	?	?	36	-9%
O=C(/C=C/c1cccs1)N1CCCCC1	39*	?	89%	-1%	61*	1%
O=C(N/N=C/c1ccc2c(c1)OCO2)c1cc2ccccc2o1	12*	22%	14%	19%	17	0%
Cc1cccc(C)c1N(CC(=O)NCc1ccc(F)cc1)C(=O)c1csnn1	6	?	-15%	-2%	10	1%
CCN(c1ccccc1)S(=O)(=O)c1ccc(N2CCN(c3ccc(O)cc3)CC2)nc1	/	/	/	?	/	-9%
CCN(CC)S(=O)(=O)c1ccc2c(c1)nc(CCC(=O)Nc1ccccc1Cc1ccccc1)n2CC	-3	/	12µM*	-3%	-4	4%
CCCCCCc1ccc(N2C[C@H](CCCCC)[C@@H](CC(=O)NCc3ccccc3)C2=O)cc1	1	?	?	-5%	-1	0%
CCCCCCOc1ccc(OCC(O)CN2C(=O)NC(C)(C)C2=O)cc1 (stereo not drawn)	43*	-19%[5.75 µM]	69%	10%	175*	-5%
COc1ccc([N+](=O)[O-])c(OC)c1C(=O)NC(=O)Nc1c(F)c(F)c(F)c(F)c1F	-3	4.7µM*	/	-1%	-4	-1%
O=C(/C=C/c1ccc(F)cc1)NC(=S)NC1CCCCC1	5	3.3µM*	?	1%	-5	3%
Cc1ccc(C(=O)N/N=C\C=C\c2ccccc2[N+](=O)[O-])cn1	6	13%	-2%	85%	3	1%
CCC1CCCCN1S(=O)(=O)c1ccc2[nH]c(=O)ccc2c1 (stereo not drawn)	1	3.3µM*	11%	0%	-6	3%
COCCNC(=S)N1CCC(c2nc(-c3ccc(N(C)C)cc3)no2)CC1	24*	29%	?	-13%	49	0%
Brc1ccc(-c2nc(-c3ccncc3)no2)o1	24*	?	114%	13%	64*	0%
Cc1cc(C(=O)CCC(=O)Nc2cccc(F)c2)c(C)s1	/	/	/	8%	/	/
COc1ccc(/C=C/c2nc3ccccc3n2C)cc1	-22	20%	86%	0%	-37	-22%
CCCCCCn1c(NCC)nc2c1c(=O)n(C)c(=O)n2C	3	?	3.3µM*	-1%	-8	2%
Cc1ccc(Nc2nc(-c3sc(NC(=O)c4ccco4)nc3C)cs2)cc1	20*	?	9.3µM*	30%	36	2%
SMILES	CHX counter	Pf growth 96h	Pf growth 48h	AMA1-RON2 inh	Shiga inhibitor	SARS PLP yeast
COc1cccc(CCc2nnc(CCC(=O)NCCC3CCCCO3)o2)c1 (stereo not drawn)	18*	-15%	6%	-2%	14	2%
Cc1ccc(C(=O)N2CCN(c3ccccc3Cl)CC2)cc1[N+](=O)[O-]	-2	21%	?	-17%	7	-11%
Cc1cccc(C(=O)OCC(=O)N2CCCCCC2)c1C	/	/	/	-7%	/	1%
CCCNC(=O)c1cc(C2CCCCN2S(=O)(=O)Cc2cccc(C(F)(F)F)c2)on1 (stereo not drawn)	/	/	/	-1%	/	/
O=C(Nc1ccc(-c2nc3ccccc3s2)cc1)C1=COCCO1	40*	61%	-36%	-10%	56*	-5%
COCCN(C(=O)Nc1ccccc1)C(C)c1cccnc1 (stereo not drawn)	6	5.2µM*	/	-7%	-1	-2%
CCn1ccnc1CN(C)C(=O)CC1C(=O)NCCN1Cc1c(F)cccc1Cl (stereo not drawn)	-2	10µM*	48%	-13%	-3	0%
CCOc1ccc(NC(=O)n2ncc3c(C)cccc32)cc1	30*	1%	178%	7%	48*	0%
CCN(CC)S(=O)(=O)c1cccc(NC(=O)COc2ccc(F)cc2Br)c1	7	?	-14%	1%	17	-7%
CCOC(=O)CSc1nc2sc3c(c2c(=O)n1-c1ccc(OCC)cc1)CCN(C)C3	5	0.74µM*	13µM*	10%	-5	0%
COc1cc(/C=C2/CC(C)OC2=O)c([N+](=O)[O-])cc1OC (stereo not drawn)	-1	-7%	5%	-11%	-9	4%
O=C(CSc1nccn1Cc1ccco1)Nc1ccccc1	32*	41%	40%	-1%	41*	-1%
O=C(Cc1cccc(NC(=O)C2CCCN(C(=O)C3CCCCC3)C2)c1)Nc1cccc(C(=O)N2CCCC2)c1 (stereo not drawn)	/	?	4.1µM*	-4%	/	1%
Cc1nnc(SCc2cccc([N+](=O)[O-])c2)s1	18*	?	30%	13%	50	0%
CN1CCc2c(n(CC(O)CN3CCN(CCO)CC3)c3ccccc23)C1=O (stereo not drawn)	-4	-14%	7%	-5%	23	-8%
C=CC(C)(C)c1[nH]cnc1/C=C1\NC(=O)C(C(C)C)NC1=O (stereo not drawn)	-3	2.1µM*	?	90%	-3	0%
Cc1ccc(S(=O)(=O)C2C(=O)N(C)C3(C)CC2c2ccccc2O3)cc1C (stereo not drawn)	-2	-28%	0%	-2%[2.32 µM]	-6	28%
CC(CCOS(N)(=O)=O)c1ccccc1 (stereo not drawn)	-4	-12%	0%	9%	4	3%
CCC(=NCc1ccccc1)c1c(C(F)(F)F)[nH]n(-c2nc3ccccc3s2)c1=O	21*	17%	/	-2%	36	3%
CCOC(=O)Nc1ccc2c(COC(=O)c3ccccc3O)cc(=O)oc2c1	27*	-17%	4%	-6%	76*	1%
O=C(COC(=O)/C=C/c1ccccc1Cl)NCCNC(=O)COC(=O)/C=C/c1ccccc1Cl	1	-33%	6%	3%	-5	-2%
COc1ccc(CC(=O)Nc2ccccc2C(=O)NCCc2ccccc2)cc1	30*	12µM*	?	-2%	48*	7%
O=c1oc2ccccc2cc1-c1cn2ccccc2n1	-1	-21%	2%	27%	9	-3%

Source: PubChem
